# In all, about 310,000 compounds went through this assay and about 14,000 (4.5%) showed an effect of 50% or more. Effects have a minus sign here. The full list was thinned out, with strong results kept by preference.
# Molecular target: human ether-à-go-go-related gene (hERG) potassium channel (human, UniProt Q12809)
# Assay: primary screen, population patch clamp on CHO cells stably expressing hERG; higher = less effect of the substance
# 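Also: peak tail current of the secondary pulse compared with the same well before compound.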
# human ether-à-go-go-related gene (hERG) potassium channel, sequence (Q12809 whole entry, looked up): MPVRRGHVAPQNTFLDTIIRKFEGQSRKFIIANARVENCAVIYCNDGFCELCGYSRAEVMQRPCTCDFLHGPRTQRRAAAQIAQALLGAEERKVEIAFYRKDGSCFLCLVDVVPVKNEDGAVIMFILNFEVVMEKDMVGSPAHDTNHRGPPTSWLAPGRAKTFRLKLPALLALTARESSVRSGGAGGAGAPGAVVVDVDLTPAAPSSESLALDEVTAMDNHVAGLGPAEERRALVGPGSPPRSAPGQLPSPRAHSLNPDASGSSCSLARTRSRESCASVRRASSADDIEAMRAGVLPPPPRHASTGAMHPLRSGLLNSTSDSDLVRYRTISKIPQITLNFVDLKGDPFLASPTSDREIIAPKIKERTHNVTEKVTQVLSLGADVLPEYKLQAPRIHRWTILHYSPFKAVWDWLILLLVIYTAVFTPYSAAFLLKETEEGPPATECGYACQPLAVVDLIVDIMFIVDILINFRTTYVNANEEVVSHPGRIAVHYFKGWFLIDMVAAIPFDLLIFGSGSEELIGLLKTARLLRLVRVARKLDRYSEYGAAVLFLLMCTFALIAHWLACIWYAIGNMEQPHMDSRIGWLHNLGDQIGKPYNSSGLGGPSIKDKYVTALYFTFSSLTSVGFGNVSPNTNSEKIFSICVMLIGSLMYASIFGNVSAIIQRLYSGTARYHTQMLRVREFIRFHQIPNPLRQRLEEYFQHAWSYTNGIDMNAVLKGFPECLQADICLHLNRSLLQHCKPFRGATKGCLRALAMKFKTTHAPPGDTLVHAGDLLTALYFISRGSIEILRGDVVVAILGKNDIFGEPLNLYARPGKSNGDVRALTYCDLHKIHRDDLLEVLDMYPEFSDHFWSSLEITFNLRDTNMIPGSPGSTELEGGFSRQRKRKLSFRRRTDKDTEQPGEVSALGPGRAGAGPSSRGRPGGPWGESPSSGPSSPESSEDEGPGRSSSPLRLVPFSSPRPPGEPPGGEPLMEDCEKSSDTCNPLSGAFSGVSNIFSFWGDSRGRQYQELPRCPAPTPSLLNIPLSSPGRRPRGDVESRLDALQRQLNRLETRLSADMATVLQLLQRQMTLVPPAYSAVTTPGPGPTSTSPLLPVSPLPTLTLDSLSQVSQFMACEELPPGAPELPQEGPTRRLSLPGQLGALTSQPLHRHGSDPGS
row,SMILES,"hERG current change (%, negative = inhibition) at 10uM [%]"
1,Cc1cccc(NS(=O)(=O)c2cccc(C(=O)NCC3(N4CCCCC4)CCCCC3)c2)c1,-89.9
2,O=C(c1ccco1)N1CCN(C(=O)c2ccc(COc3ccc(F)cc3)o2)CC1,-62.6
3,CCN(CC)C(=O)N1CCN(C)CC1.O=C(O)CC(O)(CC(=O)O)C(=O)O,23.2
4,COc1cccc(CNC(=O)CCC2CCCN(C(=O)c3ccoc3)C2)c1 (centres unmarked),24.9
5,C[C@]12CC[C@H](O)C[C@@H]1CC[C@@H]1[C@@H]2CC[C@]2(C)C(=O)CC[C@@H]12,-58.3
6,CCOC(=O)c1oc2cccc(O)c2c1C,-7.22
7,Cc1ncoc1C(=O)NC1CC(C)(C)Cc2c1cnn2-c1ccccc1 (centres unmarked),-20.5
8,CCCCC[C@H]1CN(Cc2ccccc2)C(=O)[C@@H]1CC(=O)NCc1ccccc1,-65.8
9,Cc1ccccc1NC(=O)CN1C(=O)N/C(=C\c2ccc(N3CCOCC3)c(F)c2)C1=O,10.8
10,O=C(c1ccc(CN2CCOCC2)cc1)N1CCN(Cc2ccccc2)CC1,15.4
11,CCOc1cc(S(=O)(=O)NCC2OCCc3ccccc32)c(OCC)cc1-n1cnnn1 (centres unmarked),-21.5
12,Cc1cccn2c(=O)c3cc(C(=O)NCC4CCCO4)c(=N)n(Cc4ccc(F)cc4)c3nc12 (centres unmarked),-75.7
13,CCOCCCNC(=O)C1CCN(Cc2cccc(OCc3ccccc3)c2)CC1.O=C(O)C(=O)O,-14.1
14,Cc1ccc(C(=O)N2CCCCC2)cc1S(=O)(=O)N1CCOCC1,22
15,COc1ccc(-c2csc(N(CCCN(C)C)C(=O)c3ccccc3F)n2)cc1.Cl,-35.3
16,CC1CCCC(C)N1C(=C(Cl)Cl)C(=C1SCCS1)[N+](=O)[O-] (centres unmarked),16.7
17,COc1ccc(CNC(=O)OCCN2CCN(S(=O)(=O)c3ccc(C)cc3)CCC2=O)cc1,-35.9
18,O=C(Nc1cccc(C(F)(F)F)c1)c1cncs1,20
19,Cc1nn(Cc2ccccc2Cl)c2sc(C(=O)OC3CCCC3=O)cc12 (centres unmarked),-4.19
20,COc1ccc2cc(C(=O)NCc3ccccc3CN3CCCC3)ccc2c1,-68.2
21,COc1cccc(CNCCO)c1OCc1ccccc1.Cl,-1.31
22,COc1cc(C(=O)N(CCc2ccccc2)C2CC3CCC(C2)N3C)cc(OC)c1OC.Cl.O (centres unmarked),-38.3

row,SMILES,"hERG current change (%, negative = inhibition) at 10uM [%]"
1,CCC(CC)NCc1ccc2c(c1)c1ccccc1n2CC.O=C(O)C(=O)O,-28.5
2,COc1ccc(/C=N/N2C(=O)CN(C(=O)c3ccccc3)C2c2ccc(OC)cc2)cc1 (centres unmarked),-4.19
3,Cc1ccc(CN(CC(=O)NCC2CCCO2)S(=O)(=O)c2ccc(C)cc2)cc1 (centres unmarked),-1.71
4,CC1CN(C(=O)CCC(=O)NC2CCN(Cc3ccccc3)CC2)c2ccccc2O1 (centres unmarked),-26.7
5,Cc1cc(C(=O)N2CCC(Cc3ccccc3)CC2)ccc1[N+](=O)[O-],-38.5
6,O=C(Nc1ccccn1)C1COc2ccccc2O1 (centres unmarked),16.1
7,COC(=O)/C(=C\Nc1ccccc1)NC(=O)c1ccc(Cl)cc1Cl,-17.2
8,O=C(N/N=C/c1ccc2c(c1)OCO2)c1ccc(Cl)cc1Cl,20.3
9,CC[C@]12C=CCN3CCC4(c5cc(Br)c(OC)cc5N(C)C4[C@@](O)(C(=O)OC)[C@@H]1OC(C)=O)C32 (some centres unmarked),7.6
10,CCn1ccnc1CNCc1cn(-c2cc(C)ccc2C)nc1-c1ccccc1,-69.3
11,CN(C)C(C(=O)NC1CCCCC1)c1ccc(Cl)cc1 (centres unmarked),4.27
12,CCOC(=O)c1cn2nc(Oc3ccc(C#N)cc3)ccc2n1,-54.1
13,O=C(/C=C/c1ccc(Cl)cc1Cl)N1CCN(c2ccc([N+](=O)[O-])c(N3CCOCC3)c2)CC1,-34.5
14,Cc1cc(C)nc(/N=C(\N)Nc2ccc(-c3ccccc3)cc2)n1,-81.6
15,Cc1ccc(S(=O)(=O)/C(C#N)=C/c2c(N3CCN(C)CC3)nc3c(C)cccn3c2=O)cc1,-67.5
16,Cc1ccc(CN2CCSc3ccc(C(=O)NCc4cccnc4)cc32)cc1,-2.7
17,Cc1ccc(-c2csc(N(Cc3ccco3)C(=O)c3cccs3)n2)cc1,11.6
18,CC(c1nnc(Sc2nnnn2-c2ccccc2)n1-c1ccc(F)cc1)N(C)C (centres unmarked),3.57
19,CCOc1cc(N2CCOCC2)c(OCC)cc1NC(=O)CSc1ccccc1C(=O)O,5.72
20,Cc1cccc(N2CCN(C(=O)c3ccccc3SCC(=O)N3CCCC3)CC2)c1C,-34.7
21,O=C(N/N=C/c1ccoc1)c1cc(Br)ccc1O,14.2
22,Cc1ccc(NC(=S)N2CCN(C(=O)C3CCCO3)CC2)cc1 (centres unmarked),17.8

row,SMILES,"hERG current change (%, negative = inhibition) at 10uM [%]"
1,Cc1cc2nc(-c3cccnc3SCC(=O)NCc3ccco3)[nH]c2cc1C,-5.15
2,O=C(CS(=O)(=O)c1ccc(F)cc1)Nc1nnc(-c2cccs2)o1,13.3
3,CN1C(=O)c2c(sc3c2CC(C)(C)SC3)N2CCN=C12.Cl,-72.6
4,COc1ccc(CC(=O)Nc2c3c(nn2-c2cccc(Cl)c2)CS(=O)(=O)C3)cc1,-51.7
5,Cl.Nc1nc(-c2ccc3c(c2)OCCO3)cs1,19.4
6,COCCOCC(O)CN1CCN(c2ccc(C)cc2)CC1.O=C(O)C(=O)O (centres unmarked),-11.2
7,C=CCN(CC=C)C(=S)NCCc1ccc(OC)c(OC)c1,-3.41
8,CCCNS(=O)(=O)c1ccc(CCC(=O)N2CCOCC2)cc1,3.77
9,COCc1ccc(CN2CCCC(CCC(=O)NCc3ccc(C)o3)C2)o1 (centres unmarked),-16.7
10,COc1ccc(CN(C(=O)CNC(=O)c2ccco2)C(C(=O)NC2CCCC2)c2ccco2)cc1 (centres unmarked),-15.9
11,Cc1nc(S/C(=C/c2ccc(-c3ccc(C(=O)O)cc3)o2)C(=O)O)n[nH]1,-11.4
12,COC(=O)c1ccnc(/C=N/O)c1,10.7
13,COc1ccc(/C=C/C(=O)Nc2ccc(NC(C)=O)cc2)cc1S(=O)(=O)N1CCOCC1,1.65
14,Cc1ccc(SCc2ccc(C(=O)N3CCCC3)cc2)cc1,-30.1
15,CC(=O)N1N=C(c2cccc([N+](=O)[O-])c2)OC1c1ccc(Br)cc1 (centres unmarked),-7.59
16,Cc1c(C(=O)N2CCC(Cc3ccccc3)CC2)cccc1[N+](=O)[O-],-34.3
17,C=CCn1c(SCC(=O)Nc2cc(C)nn2-c2ccccc2)nnc1C1CCCCC1,-14.1
18,CCCCNC(=O)N(O)C1N(CCCC)C(=O)N(CC(=O)OC)C1(C)C (centres unmarked),20
19,CCCC(C)NCC(=O)Nc1ccccc1-c1ccccc1.O=C(O)C(=O)O (centres unmarked),-21.5
20,O=C1NC(=O)C(CCc2ccncc2)(CCc2ccncc2)C(=O)N1C1CCCCC1,-75.3
21,Cc1cc[n+](Cc2ccccc2)cc1.[O-][Cl+3]([O-])([O-])[O-],18.9
22,Cc1ccc(-n2nnnc2SCC(=O)N2CCN(C(=O)c3ccco3)CC2)c(C)c1,-76

row,SMILES,"hERG current change (%, negative = inhibition) at 10uM [%]"
1,CCCC/C(O)=C1\C(=O)CC(C)(C)CC1=NCCCCCC(=O)O,7.59
2,CC(=O)c1cc(CN2CCN(Cc3ccccc3)C(CCO)C2)cs1 (centres unmarked),2.03
3,CC(C)N1CCN(Cc2ccc(-c3ccccc3Cl)o2)CC1CCO (centres unmarked),-54.8
4,Cc1ccc(S(=O)(=O)c2nc(NN(C)C)sc2Cl)cc1,-5.48
5,C/C(=N\Nc1ccc(S(N)(=O)=O)cc1[N+](=O)[O-])c1cccs1,25.7
6,CCOC(=O)N1CCN(CC(=O)Nc2ccc(F)cc2)CC1,-82
7,CN(C)CCNC(=O)C1CC(=O)N(c2ccc(F)c(Cl)c2)C1 (centres unmarked),-11.2
8,CCOc1ccccc1NS(=O)(=O)c1csc(C(N)=O)c1,11.7
9,CC1CCN(S(=O)(=O)c2ccc3c(c2)N(CC(=O)NCCCN2CCCCC2)C(=O)CS3)CC1,-10.6
10,CCn1c(CSc2nc(C)cc(C)n2)nnc1SCC(=O)Nc1nc(-c2ccccc2)cs1,-9.09
11,CCc1ccc(Nc2n[n+](-c3ccccc3)c(-c3ccc(SC)cc3)s2)cc1.[Cl-],-2.72
12,O=C(CCSc1ccc(Cl)cc1)NCc1ccncc1,-32.7
13,COc1ccc(CCN2CC(C(=O)NCc3ccccc3)CCC2=O)cc1 (centres unmarked),-8.79
14,Cc1c(O)ccc2c(=O)c(-c3nncn3-c3ccccc3)coc12,21.2
15,Cc1nn(CC(=O)Nc2ccccn2)c(C)c1Br,15.3
16,CCCCn1nc(NC(=O)COC)c2cc3cc(OC)ccc3nc21,-53.2
17,CC(=O)c1cc(CN2CCN(C3CCN(C(C)C)CC3)C(CCO)C2)cs1 (centres unmarked),-3.56
18,Cc1cccc(OCCCCc2c(C)n[nH]c2C)c1C,9.64
19,COc1cccc(S(=O)(=O)N2CCN(Cc3ccc4c(c3)OCO4)CC2)c1,-24.4
20,COc1ccc(-c2nn(-c3ccccc3)cc2/C=N/N2C(=O)CSC2=S)cc1,-6.34

# Reference: PMC4336329 (PLoS ONE, 2015)
